# High-throughput results as filed in PubChem.
# AMA1-RON2 inh: AMA1-RON2 (P. falciparum) interaction inhibition | AlphaScreen AMA1-biotinylated RON2 peptide binding | 360,000 tested, 0.2% active | Potency, µM (top dose mostly 58.2 µM), most hits filed as inhibitors; also: nearly all actives have a fitted effect of over 45% in size
#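 AMA1 (3D7) with his tag at 25 nM final met compounds first, then biotinylated RON2 peptide at 25 nM; detection used donor plus acceptor beads, 10 µg/mL apiece, read by AlphaScreen after 30 min at room temperature.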
# Pf growth 96h: P. falciparum growth inhibition at 96 hours; Potency, µM (doses to about 28.7 µM), usual class: inhibitors; P. falciparum luciferase reporter growth, 96 h; AID 504834; 320,000 tested, 6.9% active
#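 Cell-based qHTS: luciferase-tagged P. falciparum in erythrocytes (2% hematocrit, 0.05% parasitemia final) incubated with compounds for 96 hours, 37 C, 5% CO2; luciferase detection reagent then added and luminescence measured.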
# CHX counter: counter-screen hit for Shiga toxin inhibitors, cycloheximide; cell reporter, cycloheximide protein synthesis inhibition counterscreen; max response, %; 300,000 tested, 12% active; AID 2314; in the data active = max response mostly above about 13%, no sharp cut-off; inactive = mostly below about 14%; also: read at 38.3 µM for the half of the compounds with a filed dose
# Shiga inhibitor: inhibitors of Shiga toxin in Vero cells. inhibition, % at 38.7 µM. Vero cells, Shiga toxin protein synthesis inhibition reporter. 290,000 tested, 9.2% active. AID 2315; in the data active = inhibition mostly above about 28%, no sharp cut-off; inactive = mostly below about 43%
# SARS PLP yeast: inhibitors of SARS-CoV papain-like protease in yeast; Potency, µM (titrated, usually from 32.9 µM), most hits filed as activators; AID 485353; 330,000 tested, 0.19% active; S. cerevisiae expressing SARS-CoV PLpro, growth rescue; calls by dose curve; also: nearly all actives have a fitted effect of over 55% in size
# Pf growth 48h: inhibits P. falciparum growth in the first generation, 48 h; AID 504832; P. falciparum luciferase growth in erythrocytes, 48 h; Potency, µM (titrated, usually from 28.7 µM), most hits filed as inhibitors; 310,000 tested, 5.9% active
#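 Growth was read as firefly luciferase luminescence after a 48 h, 37 C, 5% CO2 exposure of compounds to reporter-bearing P. falciparum cultures (0.1% parasitemia, 2% hematocrit final) in Albumax-supplemented RPMI 1640.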
# Hits are given with their value; 0 = inactive; ? = inconclusive; - = not tested or not shown; [ ] = dose if it differs, or a comment. Only some compounds are listed: those with a hit (about 19% of all), similar ones and a draw of the others. Unless noted, calls follow the shape of the dose curve; as a rule, active = well fitted curve in the direction sought with a large enough effect; inconclusive = small, poorly fitted or top-dose-only effect, or another doubt; inactive = no such curve, though single readings can be large; an effect the other way counts as inactive or inconclusive.
SMILES,AMA1-RON2 inh,Pf growth 96h,CHX counter,Shiga inhibitor,SARS PLP yeast,Pf growth 48h
O=c1[nH]c(SCC2CCCCO2)nc2ccccc12 (stereo not drawn),0,0,24,81,0,0
O=C(c1ccccc1)N1CCOC(O)(c2ccccc2)C1c1ccccc1 (stereo not drawn),0,-,-,-,-,-
Cc1ccccc1Oc1ncnc(N)c1[N+](=O)[O-],0,?,0,0,0,0
O=C(CCCCCNC(=O)c1ccccc1Br)N=Nc1c(O)[nH]c2ccccc12,0,?,0,0,0,?
CC1(C)CC(NC(=O)c2ccccn2)CC(C)(C)N1O,0,0,0,0,0,0
Cc1cc(Cl)ccc1OC(C)C(=O)Nc1ccc(S(=O)(=O)N2CCOCC2)cc1 (stereo not drawn),0,-,-,-,-,-
O=C(CSc1ncc(-c2ccccc2)[nH]1)Nc1cccc(O)c1,0,0,12,0,0,-
COc1ccc(NC(=S)N2CCN(C(=O)c3ccco3)CC2)cc1,0,0.47µM,0,0,0,0
CC(C)(C)c1ccc(CCC2OCC(C[N+]3(C)CCOCC3)O2)cc1 (stereo not drawn),0,2.6µM,0,0,0,?
C/C(=N\NC(=O)c1cc(-c2ccc(C)s2)[nH]n1)c1ccco1,0,0,39.2,66.1,0,0
CCN1CCN(c2nc3c(c(=O)[nH]c(=O)n3C)n2CCSc2nc3ccccc3s2)CC1,0,0,0,0,?,-
Cc1ccc(NC(=O)COC(=O)/C(=C/c2cccs2)c2cccs2)cc1S(=O)(=O)N(C)C,0,0,31,89,0,0
CC(C)NC(=O)C(=O)NCc1ccccn1,0,0,0,0,0,0
Cc1ccccc1NC(=O)/C=C/c1ccc([N+](=O)[O-])s1,0,12µM,0,0,0,7.4µM
Cc1c(-c2ccc(Br)cc2)nc2ccccn12,0,0,29.2,49.3,0,0
O=C(N/N=C/c1c(-c2ccccc2)[nH]c2ccccc12)c1cccnc1,0,?,27,65,0,?
Cc1cc(Nc2ccc3c(c2)OCCO3)c2ccccc2n1,0,?,0,0,0,?
O=C(N/N=C/c1ccc(-c2ccccc2[N+](=O)[O-])o1)c1cccnc1,0,0,16,0,0,0
CC(=O)N(Cc1ccc(F)cc1)c1cccc(C)c1C,0,0,0,0,0,0
CCOc1c(Cl)cc(C(=O)Nc2cccc(C(=O)O)c2)cc1Cl,0,0,43.3,69.3,0,0
CCOc1ccc(Cc2nc(-c3nonc3N)no2)cc1OCC,0,1.47µM,0,0,0,0
Cn1c(NC(=O)COc2ccccc2)cc(=O)n(C)c1=O,0,?,0,0,0,0
C#CCOCCOCCOCCNc1nc(N2CCN(C(=O)[C@H]([C@@H](C)CC)n3cc(CCCN=C(N)N)nn3)CC2)nc(N2CCN(C(=O)[C@H]([C@@H](C)CC)n3cc(CCC(=O)O)nn3)CC2)n1,0,-,-,-,-,-
CC(C)(C)NC(=O)c1cccc(NC(=O)c2ccco2)c1,0,0,0,0,0,0
CC1(C)CNC(=O)c2sc(NC(=O)c3ccccc3Cl)nc2C1,0,0,17,0,0,0
SMILES,AMA1-RON2 inh,Pf growth 96h,CHX counter,Shiga inhibitor,SARS PLP yeast,Pf growth 48h
C(=N\N=C\c1ccccn1)/c1ccccn1,0,?,12.6,0,0,13.1µM
COc1ccc2c(c1)C=C(CN1CCN(C3CCCC3)C(CCO)C1)CO2 (stereo not drawn),0,0,0,0,0,0
CCCCNC(=O)CC1N=C2c3ccccc3N=C(SCC(=O)Nc3cccc(C)c3)N2C1=O (stereo not drawn),0,2.6µM,0,0,0,1.9µM
Cc1c(Nc2cc(Cl)c3nonc3c2[N+](=O)[O-])c(=O)n(-c2ccccc2)n1C,0,0,0,0,0,0
C[C@H]1CN([C@@H](C)CO)C(=O)CCCn2nncc2CO[C@H]1CN(C)S(=O)(=O)c1ccccc1,0,-,-,-,-,-
COc1ccc(-n2c(C)nc3sc4c(c3c2=O)CCC4)cc1,0,4.7µM,0,0,0,0
COCC(C)n1c(COc2ccccc2F)nnc1SCC(=O)c1c(N)n(C)c(=O)n(C)c1=O (stereo not drawn),0,?,0,0,0,10µM
